The values that follow come from the supplement of paper PMC11006884.

Of roughly 6,500 targets only a part is listed; those with a hit were picked by preference. About 2% of all pairs of compound and target were hits. A number with no mark means an inactive call.

Sequence of UniProt Q93008 (Q93008 whole entry, looked up): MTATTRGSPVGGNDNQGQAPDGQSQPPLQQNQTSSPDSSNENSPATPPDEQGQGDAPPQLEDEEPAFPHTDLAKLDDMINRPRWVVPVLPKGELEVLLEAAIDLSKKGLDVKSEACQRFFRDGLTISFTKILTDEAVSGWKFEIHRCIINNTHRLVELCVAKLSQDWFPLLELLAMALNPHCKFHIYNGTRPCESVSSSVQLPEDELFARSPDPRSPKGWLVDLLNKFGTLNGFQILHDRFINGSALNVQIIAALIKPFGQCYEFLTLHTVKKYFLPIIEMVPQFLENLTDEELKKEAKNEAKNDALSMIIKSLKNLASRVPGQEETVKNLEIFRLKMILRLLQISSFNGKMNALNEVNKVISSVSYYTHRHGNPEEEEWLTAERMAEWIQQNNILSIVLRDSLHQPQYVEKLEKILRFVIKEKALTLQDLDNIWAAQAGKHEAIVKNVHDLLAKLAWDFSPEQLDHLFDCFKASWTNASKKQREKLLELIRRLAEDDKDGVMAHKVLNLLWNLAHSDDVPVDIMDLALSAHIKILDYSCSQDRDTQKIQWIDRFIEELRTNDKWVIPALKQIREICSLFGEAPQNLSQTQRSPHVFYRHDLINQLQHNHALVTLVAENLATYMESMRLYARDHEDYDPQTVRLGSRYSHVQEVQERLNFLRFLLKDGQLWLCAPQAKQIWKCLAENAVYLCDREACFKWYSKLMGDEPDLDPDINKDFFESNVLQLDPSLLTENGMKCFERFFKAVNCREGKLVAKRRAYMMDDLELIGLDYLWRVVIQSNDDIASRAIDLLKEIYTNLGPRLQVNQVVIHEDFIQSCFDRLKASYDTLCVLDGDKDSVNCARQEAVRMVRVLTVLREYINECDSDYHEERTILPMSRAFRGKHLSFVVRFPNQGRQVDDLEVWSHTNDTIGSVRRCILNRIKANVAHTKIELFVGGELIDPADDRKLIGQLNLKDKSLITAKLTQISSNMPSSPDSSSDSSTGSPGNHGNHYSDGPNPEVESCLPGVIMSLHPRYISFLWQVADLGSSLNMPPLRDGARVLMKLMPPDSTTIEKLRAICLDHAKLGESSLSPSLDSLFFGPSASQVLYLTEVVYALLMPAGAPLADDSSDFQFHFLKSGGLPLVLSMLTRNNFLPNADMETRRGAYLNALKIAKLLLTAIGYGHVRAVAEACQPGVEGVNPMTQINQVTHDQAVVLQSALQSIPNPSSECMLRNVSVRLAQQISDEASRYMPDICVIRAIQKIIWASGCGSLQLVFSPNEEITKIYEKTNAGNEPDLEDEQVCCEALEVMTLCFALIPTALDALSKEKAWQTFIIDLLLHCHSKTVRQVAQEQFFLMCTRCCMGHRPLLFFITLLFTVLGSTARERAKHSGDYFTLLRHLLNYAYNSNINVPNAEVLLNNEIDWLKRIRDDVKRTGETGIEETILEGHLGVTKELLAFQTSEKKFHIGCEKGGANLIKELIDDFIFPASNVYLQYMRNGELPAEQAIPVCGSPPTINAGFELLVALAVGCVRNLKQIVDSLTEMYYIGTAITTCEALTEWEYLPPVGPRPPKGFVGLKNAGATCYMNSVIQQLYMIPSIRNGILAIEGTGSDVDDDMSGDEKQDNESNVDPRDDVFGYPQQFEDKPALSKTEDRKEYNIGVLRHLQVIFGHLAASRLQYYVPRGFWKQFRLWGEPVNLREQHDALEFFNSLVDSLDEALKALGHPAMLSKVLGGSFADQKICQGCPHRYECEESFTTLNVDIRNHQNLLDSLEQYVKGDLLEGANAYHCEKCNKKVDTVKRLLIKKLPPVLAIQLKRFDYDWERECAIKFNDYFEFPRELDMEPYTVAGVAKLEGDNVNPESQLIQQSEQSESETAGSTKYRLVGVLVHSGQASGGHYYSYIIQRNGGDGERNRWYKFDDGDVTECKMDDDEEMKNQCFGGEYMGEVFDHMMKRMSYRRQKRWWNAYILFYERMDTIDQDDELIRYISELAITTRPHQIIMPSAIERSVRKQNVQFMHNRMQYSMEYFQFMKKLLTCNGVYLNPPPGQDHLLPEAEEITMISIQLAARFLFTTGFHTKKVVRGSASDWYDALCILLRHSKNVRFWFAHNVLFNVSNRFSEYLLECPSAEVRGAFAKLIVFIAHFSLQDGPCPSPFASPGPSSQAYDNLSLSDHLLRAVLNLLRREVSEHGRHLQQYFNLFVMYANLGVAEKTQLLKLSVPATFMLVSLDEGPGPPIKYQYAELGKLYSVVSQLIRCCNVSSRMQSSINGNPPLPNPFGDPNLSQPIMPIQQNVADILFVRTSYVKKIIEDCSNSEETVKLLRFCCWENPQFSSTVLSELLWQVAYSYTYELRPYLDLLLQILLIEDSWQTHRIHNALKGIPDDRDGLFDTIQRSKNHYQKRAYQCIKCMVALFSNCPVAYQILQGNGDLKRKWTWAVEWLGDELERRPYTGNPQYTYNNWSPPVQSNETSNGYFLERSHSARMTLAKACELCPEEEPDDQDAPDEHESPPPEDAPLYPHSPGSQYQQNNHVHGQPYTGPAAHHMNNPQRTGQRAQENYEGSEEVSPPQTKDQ
Sequence of UniProt Q9BRX5 (Q9BRX5 whole entry): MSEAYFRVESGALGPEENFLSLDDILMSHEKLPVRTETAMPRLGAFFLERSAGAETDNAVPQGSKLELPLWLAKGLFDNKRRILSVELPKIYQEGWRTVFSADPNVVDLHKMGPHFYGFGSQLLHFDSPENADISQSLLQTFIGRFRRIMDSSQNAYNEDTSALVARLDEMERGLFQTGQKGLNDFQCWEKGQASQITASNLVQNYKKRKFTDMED
Sequence of UniProt Q8IYB7 (Q8IYB7 whole entry, looked up): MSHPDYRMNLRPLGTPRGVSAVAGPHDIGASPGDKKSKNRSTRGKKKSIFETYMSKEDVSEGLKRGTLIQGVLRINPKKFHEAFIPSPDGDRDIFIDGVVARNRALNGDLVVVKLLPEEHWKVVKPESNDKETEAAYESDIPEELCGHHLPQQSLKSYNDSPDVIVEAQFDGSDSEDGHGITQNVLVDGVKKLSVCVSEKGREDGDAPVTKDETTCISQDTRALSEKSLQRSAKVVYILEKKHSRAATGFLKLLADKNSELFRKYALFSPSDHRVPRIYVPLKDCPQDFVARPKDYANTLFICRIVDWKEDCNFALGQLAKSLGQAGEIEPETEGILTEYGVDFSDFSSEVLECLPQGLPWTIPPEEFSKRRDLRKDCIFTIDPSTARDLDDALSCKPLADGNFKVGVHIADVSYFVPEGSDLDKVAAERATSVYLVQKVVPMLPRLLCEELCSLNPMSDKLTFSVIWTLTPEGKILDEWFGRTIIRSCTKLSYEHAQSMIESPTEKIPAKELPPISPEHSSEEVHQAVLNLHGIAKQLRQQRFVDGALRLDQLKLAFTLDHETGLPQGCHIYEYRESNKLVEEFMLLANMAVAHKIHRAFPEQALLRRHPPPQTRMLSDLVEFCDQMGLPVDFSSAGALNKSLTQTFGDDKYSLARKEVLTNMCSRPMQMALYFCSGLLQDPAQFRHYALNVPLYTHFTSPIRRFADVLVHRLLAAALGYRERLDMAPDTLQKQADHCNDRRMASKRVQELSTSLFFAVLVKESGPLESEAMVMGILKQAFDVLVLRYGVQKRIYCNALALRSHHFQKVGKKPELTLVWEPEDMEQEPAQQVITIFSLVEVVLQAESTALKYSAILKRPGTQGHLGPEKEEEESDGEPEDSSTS
Sequence of UniProt Q99832 (Q99832 whole entry, looked up): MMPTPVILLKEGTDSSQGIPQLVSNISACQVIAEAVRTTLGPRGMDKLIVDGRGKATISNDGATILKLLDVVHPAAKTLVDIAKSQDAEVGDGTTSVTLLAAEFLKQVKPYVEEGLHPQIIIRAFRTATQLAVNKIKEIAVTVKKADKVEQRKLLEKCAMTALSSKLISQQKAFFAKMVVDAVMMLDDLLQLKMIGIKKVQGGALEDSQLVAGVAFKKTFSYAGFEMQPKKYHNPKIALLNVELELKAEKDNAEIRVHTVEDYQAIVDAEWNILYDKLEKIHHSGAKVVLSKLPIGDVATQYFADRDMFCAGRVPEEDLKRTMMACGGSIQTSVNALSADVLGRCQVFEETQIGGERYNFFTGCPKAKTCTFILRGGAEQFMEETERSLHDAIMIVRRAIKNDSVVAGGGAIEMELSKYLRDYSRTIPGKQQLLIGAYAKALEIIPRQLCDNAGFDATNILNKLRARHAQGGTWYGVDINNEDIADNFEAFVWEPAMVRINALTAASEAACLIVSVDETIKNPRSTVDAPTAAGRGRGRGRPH
Sequence of UniProt Q9BQ67 (Q9BQ67 whole entry, looked up): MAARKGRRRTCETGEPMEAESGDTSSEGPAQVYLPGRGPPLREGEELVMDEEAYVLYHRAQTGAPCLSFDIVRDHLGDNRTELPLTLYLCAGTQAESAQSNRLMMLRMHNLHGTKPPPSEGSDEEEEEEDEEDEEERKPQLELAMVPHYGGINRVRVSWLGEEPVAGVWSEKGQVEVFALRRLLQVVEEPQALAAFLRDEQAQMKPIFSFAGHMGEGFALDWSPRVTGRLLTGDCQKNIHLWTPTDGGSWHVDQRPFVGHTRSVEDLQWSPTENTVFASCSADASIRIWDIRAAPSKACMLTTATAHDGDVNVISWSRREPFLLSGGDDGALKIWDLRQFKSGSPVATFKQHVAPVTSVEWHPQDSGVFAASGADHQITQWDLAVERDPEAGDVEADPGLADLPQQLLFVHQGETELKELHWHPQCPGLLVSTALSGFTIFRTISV
Sequence of UniProt Q8IY95 (Q8IY95 whole entry): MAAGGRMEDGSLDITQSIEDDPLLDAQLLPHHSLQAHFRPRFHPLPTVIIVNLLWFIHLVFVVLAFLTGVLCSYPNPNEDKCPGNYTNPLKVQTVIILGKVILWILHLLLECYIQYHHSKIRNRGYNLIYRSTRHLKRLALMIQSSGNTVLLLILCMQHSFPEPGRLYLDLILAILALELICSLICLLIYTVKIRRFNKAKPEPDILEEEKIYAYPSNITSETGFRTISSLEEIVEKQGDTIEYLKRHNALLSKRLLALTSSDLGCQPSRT

Compound in the experiment: COC(=O)C#Cc1ccccc1 [methyl 3-phenylpropiolate]
The experiment can be described thus: log2 ratio of iodoacetamide-alkyne labeling of the cysteine site, DMSO over compound (competition); higher = stronger covalent engagement of the cysteine by the compound, active = 1 or more. To be noted: 500 µM; treatment time 1 h; system: HEK293T cell lysate. In outline: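 HEK293T lysate at 2 mg/mL was treated with vehicle or electrophile (500 µM) for 1 h at ambient temperature, then labelled with iodoacetamide alkyne (1 h), clicked to sCIP-TMT reagents, pooled, digested with trypsin overnight at 37 °C, enriched on streptavidin and eluted with acid. Peptides were analysed by Orbitrap Eclipse LC-MS/MS with FAIMS and quantified in FragPipe, using duplicate channels and three replicates, with cysteines quantified in only one replicate excluded. The log2 competition ratio for each cysteine is the mean control-channel reporter intensity divided by the mean compound-channel reporter intensity.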
On to UniProt Q8NBJ5_C412, for which the “log2 ratio of iodoacetamide-alkyne labeling” value (“log2 ratio” for short) was 0.133.

ARID2 C1549 (UniProt Q68CP9): the “log2 ratio” value is 0.434.

With CCT7 C158 (UniProt Q99832), the “log2 ratio” value is 0.152.

Take DHX38 C27 (UniProt Q92620): the “log2 ratio” value was 1.36 (active).

TMEM192 C266 (UniProt Q8IY95): the “log2 ratio” value was 0.418.

In the case of DIS3L2 C312 (UniProt Q8IYB7), the “log2 ratio” value was 0.226.

Regarding UniProt Q6PJG6_C228, the “log2 ratio” value is 1.06 (active).

USP9X C1061 (UniProt Q93008): the “log2 ratio” value is 0.0678.

On to SIN3A C486 (UniProt Q96ST3), for which the “log2 ratio” value is -0.0562.

Take CCAR1 C579 (UniProt Q8IX12): the “log2 ratio” value is 0.0854.

Consider GSTCD C335 (UniProt Q8NEC7), for which the “log2 ratio” value is 0.19.

In the case of GINS3 C188 (UniProt Q9BRX5), the “log2 ratio” value is 0.255.

Take SMCR8 C644 (UniProt Q8TEV9): the “log2 ratio” value is 0.488.

Take MYBBP1A C968 (UniProt Q9BQG0): the “log2 ratio” value is 0.274.

Regarding UniProt Q8NB37_C154, the “log2 ratio” value was 0.389.

Regarding VPS13B C2907 (UniProt Q7Z7G8), the “log2 ratio” value was 0.889.

Take YOD1 C97 (UniProt Q5VVQ6): the “log2 ratio” value is 0.146.

For FBXO30 C317 (UniProt Q8TB52), the “log2 ratio” value was 0.564.

Turning to LARP1 C502 (UniProt Q6PKG0), the “log2 ratio” value was 0.269.

As to NCAPH2 C342 (UniProt Q6IBW4), the “log2 ratio” value was 1.07 (active).

Consider GRWD1 C299 (UniProt Q9BQ67), for which the “log2 ratio” value was 0.364.

For EP400 C162 (UniProt Q96L91), the “log2 ratio” value was 0.339.
